This note sets out measurements from the supplement of paper PMC10981050.

Structures can show the parent of a compound that is named as a salt.

The experiment concerns MARIMO. Briefly: cell viability relative to vehicle control; higher = less cytotoxic. The note with it: 10 µM; SRSF2 genotype: SRSF2 P95H/wt. An outline of the steps: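 After removal of identity-inconsistent compounds, the Selleck bioactive, kinase and epigenetic probe libraries were screened on CRISPR-edited mutant clones and isogenic wild-type clones of four leukaemia lines. Plates were 384-well, each well holding 2000 cells in 50 µL medium and receiving a single 10 µM acoustically dispensed dose. CellTiter-Glo luminescence was read 48 h later, after the supernatant was taken off. Genedata Screener was used to express viability as percent of the on-plate vehicle control.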
Broadly, the cell viability is a read-out of living cells in per cent, often relative to untreated cells. In the case of `CCCCCCCCCCCCc1ccc(S(=O)(=O)Nc2nncs2)cc1`, the cell viability was 105%.

`C#C[C@]1(O)CC[C@H]2[C@@H]3CCc4cc(O)ccc4[C@H]3CC[C@@]21C` [Ethinyl Estradiol]: the cell viability turned out to be 70.1%.

For `C[C@]12CCC(=O)C=C1[C@@H]1C[C@@H]1[C@H]1[C@@H]3[C@@H]4C[C@@H]4[C@@]4(CCC(=O)O4)[C@@]3(C)CC[C@@H]12` [Drospirenone], the cell viability came out at 82%.

Turning to `CS(=O)(=O)CCNCc1ccc(-c2ccc3ncnc(Nc4ccc(OCc5cccc(F)c5)c(Cl)c4)c3c2)o1` [Lapatinib], the cell viability stood at 83.2%.

In the case of `C[C@H](CC[C@@]1(O)O[C@H]2C[C@H]3[C@@H]4CC=C5C[C@@H](O[C@@H]6O[C@H](CO)[C@@H](O[C@@H]7O[C@@H](C)[C@H](O)[C@@H](O)[C@H]7O)[C@H](O)[C@H]6O[C@@H]6O[C@@H](C)[C@H](O)[C@@H](O)[C@H]6O)CC[C@]5(C)[C@H]4CC[C@]3(C)[C@H]2[C@@H]1C)CO[C@@H]1O[C@H](CO)[C@@H](O)[C@H](O)[C@H]1O` [Protodioscin], the cell viability was 0.64%.

In the case of `CC(=NNC(=S)N1CCC1)c1ccccn1`, the cell viability is 7.26%.

As for `CN(CC(=O)N(Cc1ccc(C2CCCCC2)cc1)c1ccc(C(=O)O)c(O)c1)S(=O)(=O)c1c(F)c(F)c(F)c(F)c1F`, the cell viability was 57.8%.

For the compound `CNS(=O)(=O)Nc1nccc(Cc2c(C)c3ccc(Oc4ncccn4)cc3oc2=O)c1F`, the cell viability amounted to 36%.

With `CC(C)n1c([C@H](C)Nc2ncnc(N)c2C#N)cc2cccc(-c3ccc(=O)n(C)c3)c2c1=O`, the cell viability was 46.7%.

`CCCN(CCC)C(=O)C1=Cc2ccc(-c3ccc(C(=O)N4CCCC4)cc3)cc2N=C(N)C1` [Motolimod (VTX-2337)]: the cell viability stood at 33.2%.

Take `O=C(O)[C@H]1O[C@@H](Oc2cc3oc(-c4ccc(O)cc4)cc(=O)c3c(O)c2O)[C@H](O)[C@@H](O)[C@@H]1O` [Scutellarin]: the cell viability was found to be 100%.

With `CS(=O)(=O)c1ccc(-c2nnc(/C=C/c3nnc(-c4ccc(C#N)cc4)o3)n2-c2ccccc2Cl)nc1`, the cell viability is 104%.

For `CC(C)=CCCC(C)=CCCC(C)=CCCC(C)=CCC1=C(C)C(=O)c2ccccc2C1=O` [Vitamin K2], the cell viability is 82.8%.

Regarding `OCC(CO)N[C@H]1C[C@](O)(CO)[C@@H](O)[C@H](O)[C@H]1O` [Voglibose], the cell viability is 98.1%.

Turning to `C[C@]12CC[C@@H]3c4ccc(OC(=O)c5ccccc5)cc4CC[C@H]3[C@@H]1CC[C@@H]2O` [Estradiol Benzoate], the cell viability turned out to be 54.6%.

As for `CC(C)(Sc1ccncc1-c1ccc(C#N)c2ccccc12)C(=O)O` [Verinurad (RDEA3170)], the cell viability stood at 105%.

As for `N#Cc1c(Oc2ccc(F)c(NC(=O)Cc3cccc(C(F)(F)F)c3)c2)ccc2nc(NC(=O)C3CC3)sc12`, the cell viability was 40.9%.

`O=C(CSc1nc2c(c(=O)n1-c1ccccc1)SCC2)Nc1ccc(-c2ccccc2)cn1`: the cell viability is 100%.

`C=C(C)C1CC=C(C)CC1` (single isomer, unassigned; (+)) [(+)-Dipentene]: the cell viability was 104%.

As for `NC(=O)Nc1cc(-c2cccc(F)c2)sc1C(=O)N[C@H]1CCCNC1`, the cell viability was determined as 13.3%.

Take `Cc1[nH]c(=O)c(C#N)cc1-c1ccncc1` [Milrinone (Primacor)]: the cell viability stood at 96.1%.

As to `NCCCC[C@@H]1NC(=O)[C@@H](Cc2ccc(O)cc2)NC(=O)[C@H](CC(=O)O)NC(=O)CNC(=O)[C@H](CCCN=C(N)N)NC1=O` [Cyclo(RGDyK)], the cell viability stood at 92.8%.

As to `CCN(Cc1ccncc1)C(=O)C(CO)c1ccccc1` (stereo unspecified) [Tropicamide], the cell viability worked out at 107%.

For the compound `O=c1c2cc(O)c(O)cc2oc2cc(O)c([C@@H]3O[C@H](CO)[C@@H](O)[C@H](O)[C@H]3O)c(O)c12` [Mangiferin], the cell viability was 97.7%.

With `C=CC[S+]([O-])C[C@H](N)C(=O)O` (stereo partly specified) [Alliin], the cell viability is 104%.

For `CCN1CCN(Cc2ccc(C(=O)Nc3ccc(C)c(Oc4ccc5c(c4)CC(=O)N5)c3)cc2C(F)(F)F)CC1`, the cell viability was determined as 70.5%.

As for `Cc1cc(C)c(-c2csc(NC(=O)c3ccccc3)n2)c(C)c1`, the cell viability amounted to 35.1%.

For `COc1ccccc1OCC(O)CN1CCN(CC(=O)Nc2c(C)cccc2C)CC1` (stereo unspecified) [Ranolazine dihydrochloride], the cell viability amounted to 96.7%.

For the compound `COc1cc2c(=O)c(-c3ccc(O)cc3)coc2cc1O[C@@H]1O[C@H](CO)[C@@H](O)[C@H](O)[C@H]1O` [Glycitin], the cell viability came to 95.2%.

With `C#C[C@]1(O)CC[C@H]2[C@@H]3CCc4cc(OC5CCCC5)ccc4[C@H]3CC[C@@]21C` [Quinestrol], the cell viability was determined as 62.4%.

With `CC(C)(Cc1ccc2ccccc2c1)NC[C@@H](O)COc1cccc(Cl)c1C#N`, the cell viability came out at 26.8%.
